GPR151 activ = activates the human receptor GPR151. PathHunter beta-arrestin GPR151 cells, luminescence. activation, % at 11.2 µM. 650,000 tested, 1% active. AID 1508602; in the data active = activation above about 4.9%;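 note: 0% = median of compound wells and 100% = cells with positive control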
FBW7 activator = human FBW7 E3 ligase activation, primary screen; Q969H0; AlphaScreen FBW7–phospho-cyclin E peptide binding, activator screen; normalized activity (activation), % at 26.1 µM; 650,000 tested, 0.13% active; AID 1259310; in the data active = normalized activity above about 1.9%;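 note: purified mutant Fbw7 with reduced substrate affinity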
TEAD-YAP block = TEAD-YAP interaction inhibition. inhibition, % at 9.12 µM. HEK-TIYL cells, TEAD-Gal4/YAP UAS-luciferase luminescence. 640,000 tested, 1.4% active; in the data active = inhibition above about 32%;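 note: 0% = median of test compound wells and 100% = reference inhibitor wells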
MITF inh = inhibitors of human MITF; O75030; 650,000 tested, 0.91% active; AID 1259374; inhibition, % at 2.6 µM; AlphaScreen MITF homodimerization, bead proximity signal; in the data active = inhibition above about 50%;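 note: 0% = vehicle wells with protein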
Target sequence (O75030 whole entry, looked up): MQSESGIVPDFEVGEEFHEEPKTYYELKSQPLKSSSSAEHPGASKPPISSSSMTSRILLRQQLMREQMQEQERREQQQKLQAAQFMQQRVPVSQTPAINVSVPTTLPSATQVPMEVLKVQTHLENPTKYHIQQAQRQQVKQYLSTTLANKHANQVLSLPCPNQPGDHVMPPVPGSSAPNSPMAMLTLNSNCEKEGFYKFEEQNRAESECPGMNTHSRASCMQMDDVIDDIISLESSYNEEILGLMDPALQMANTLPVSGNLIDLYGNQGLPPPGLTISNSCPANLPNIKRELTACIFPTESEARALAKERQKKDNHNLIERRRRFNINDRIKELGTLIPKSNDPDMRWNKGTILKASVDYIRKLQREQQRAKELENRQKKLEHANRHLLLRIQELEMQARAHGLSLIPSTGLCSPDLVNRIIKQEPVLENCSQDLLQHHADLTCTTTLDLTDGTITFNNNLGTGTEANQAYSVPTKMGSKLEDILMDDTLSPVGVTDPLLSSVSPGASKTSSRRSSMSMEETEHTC
Starred values were filed as active, the others as inactive. Hits are enriched below; roughly 3.4% of the tested compounds scored in any of these assays.

SMILES	GPR151 activ	FBW7 activator	TEAD-YAP block	MITF inh
OCCn1c(Cc2ccccc2)nc2ccccc21	-11	0	98*	4
CN1CCN(c2ncn(-c3ccc(Nc4ncc(F)c(-c5cccc(N6CCOCC6)c5)n4)cc3)n2)CC1	1	0	62*	17
CCN1CCN(C(c2nnnn2CCOC)C(C)C)CC1 (configuration not stated)	0	0	13	20
CCCOc1ccccc1OCCCCN1CCN(C)CC1	1	0	9	-1
CCOc1ccc(N(C(C)=O)C2=C(N3CCN(C)CC3)C(=O)c3ccccc3C2=O)cc1	-4	0	90*	9
O=c1cc(-c2ccccc2)[nH]c2ccccc12	1	0	46*	-4
Cc1cc(/C=C2\SC(=Nc3ccccc3Cl)NC2=O)c(C)n1-c1ccccc1	2	0	48*	-2
O=C1C(Nc2ccc(O)cc2)=C/C(=N/S(=O)(=O)c2cccs2)c2ccccc21	-2	-1	97*	29
Cc1cc(C)nc(Oc2ccc(N)cc2)n1	0	1.9*	52*	16
COc1ccc(/C=C(\C#N)C(=O)Nc2ccc(F)cc2)cc1	-1	0	3	8
O=C(Nc1ccc(F)c(Cl)c1)C(=S)NCc1ccco1	2	0	-28	16
COc1ccc(C)cc1NC(=O)C(C)c1ccccc1 (configuration not stated)	0	0	-12	-5
CCOc1ccccc1NC(=O)c1cnc(N2CCN(c3ccccn3)CC2)c2ccccc12	1	0	55*	8
Cc1ccc(C)c(NS(=O)(=O)c2cc(C(=O)NCc3ccco3)ccc2C)c1	-1	0	-7	-1
CC(C)OCCCNc1ncnc2ccc(Br)cc12	1	0	46*	-8
COc1cc(OC)cc(C(=O)c2c(N)sc3c2CCCC3)c1	0	0	3	-11
O=c1[nH]c(=S)n(Cc2ccco2)c(O)c1/C=C1\C=Nc2ccc(Br)cc21	0	-1	11	84*
CCCc1cc(=O)[nH]c(SCC(=O)NCC23CC4CC(CC(C4)C2)C3)n1	-1	0	4	-13
O=C(Cn1cnc2ccccc2c1=O)NCCC(=O)N1CCOCC1	0	0	-5	-20
COC(=O)c1cn(NC(=O)c2cccnc2Cl)c(=O)c2ccccc12	-1	0	-2	0
CCCOc1ccccc1C1CC(=O)NC2=C1C(=O)CCC2 (configuration not stated)	-1	0	50*	-9
COC(=O)c1ccc(NS(=O)(=O)c2ccc(OC)c(I)c2)cc1	0	1	8	2
Cc1c(C(=O)NNC(=O)c2ccc(Cl)c(Cl)c2)nnn1-c1nonc1N	0	1	7	20
Cc1ccccc1Nc1cc(N2CCOCC2)c2noc3c2c1C(=O)c1ccccc1-3	-1	0	5	55*
CCN(CC)C(=O)C1CCCN(c2ncc(C)c(NCCOc3ccccc3)n2)C1 (configuration not stated)	-1	0	5	5
SMILES	GPR151 activ	FBW7 activator	TEAD-YAP block	MITF inh
O=C1CSc2ccc(C(=O)N3CCN(c4cccc(Cl)c4)CC3)cc2N1	0	1	56*	15
Cc1cc(S(=O)(=O)N2CCCc3ccccc32)ccc1-n1cnnn1	0	2.1*	3	17
NC(=O)Nc1ccc2c(c1)OCCCO2	1	0	1	13
COc1ccc(-n2c(O)c(C=Nc3ccc(Cl)cc3)c(=O)[nH]c2=O)cc1	1	0	1	2
COc1cc(OC)c2c(c1)C1C=CCC1C(c1ccc(C(=O)O)cc1)N2 (configuration not stated)	0	-1	-1	73*
C=CCn1c(C)cn2c3c(=O)n(CC(C)C)c(=O)n(C)c3nc12	1	0	6	-7
CCC(=O)N1CCc2ccc(NC(=O)c3c(F)cccc3F)cc2C1	-1	0	33*	18
O=C1COc2cc(S(=O)(=O)Nc3cc(C(F)(F)F)cc(C(F)(F)F)c3)ccc2N1	0	7.8*	5	-13
c1cncc(CNc2nc(Nc3ccc(N4CCOCC4)cc3)nc3c2ncn3C2CCCCC2)c1	-1	0	-3	14
O=C(CCN1CCc2ccccc2C1)Nc1ccc(Br)cc1	1	0	-3	4
C(=N\Nc1ccccn1)/c1sc(N2CCCCC2)nc1-c1cccs1	-1	0	67*	5
CCOc1ccc(N/C=C/C(=O)c2ccco2)c([N+](=O)[O-])c1	-1	0	-42	-4
Cc1cc(C(=O)COC(=O)c2cccc(NS(C)(=O)=O)c2)c(C)n1Cc1ccccc1	0	0	57*	-6
OCC1CCCN1c1cc(NCc2cccc(C(F)(F)F)c2)ncn1 (configuration not stated)	0	0	-12	21
O=C(NCc1ccccc1)NC1(C(=O)NCc2ccc3c(c2)OCO3)CCCCC1	1	0	11	1
COc1cc(C(=O)NNC(=O)c2cccc(Cl)c2)cc(OC)c1OC	4	0	5	0
O=C(N/N=C/c1ccccc1Cl)c1cncc(Br)c1	-2	0	-4	-3
CCOC(=O)C1(Nc2ccccc2)Sc2cc(C)ccc2NC1=O (configuration not stated)	2	0	63*	20
C=CCNCCCOc1ccc(C)cc1[N+](=O)[O-]	-4	0	-1	44
CCn1c2cc(C)sc2c2cnn(CC(=O)NCc3ccco3)c(=O)c21	-1	0	3	-10
CCc1ccc(OCC(O)Cn2c(C3CC(=O)N(c4ccccc4F)C3)nc3ccccc32)cc1 (configuration not stated)	3	0	10	-15
O=C(Oc1ccc(/C=C/c2ccncc2)cc1)c1ccncc1	-7	0	48*	-4
O=C(c1ccc(SCc2ccccn2)c([N+](=O)[O-])c1)N1CCc2ccccc2C1	1	0	-3	0
CC1CN(C2CCN(Cc3ccc(Br)cc3)CC2)CC(C)O1 (configuration not stated)	2	0	5	46
O=C(O)COc1ccccc1/C=C1\C(=O)NC(=O)N(c2cccc([N+](=O)[O-])c2)C1=O	-2	0	0	55*
CCOC(=O)N1CCN(C(c2ccccn2)c2cc(Cl)c3cccnc3c2O)CC1 (configuration not stated)	-2	0	-5	53*
Cc1nc(C)c(C(=O)NC(C)c2cnn(-c3ccccn3)c2C)s1 (configuration not stated)	3	0	45*	-2
CCN1/C(=C/c2cccc[n+]2C)C=Cc2ccccc21	1	0	75*	5
O=C1[C@@H]2CCCN2C(=O)[C@H]2CN(Cc3ccccc3Cl)CCN12	1	0	37*	6
